Here are results for 14 compounds from PubChem BioAssay (Tox21).

Values without a mark were called inactive. Records with an inconclusive call do not appear. Active and inactive are the calls of the source. Unless noted, calls follow the shape of the dose curve; as a rule, active = well fitted curve in the direction sought with a large enough effect in the repeat runs; inconclusive = weak or mixed curves; inactive = no such curve, though single readings can be large; an effect the other way counts as inactive or inconclusive.

The nature of assay [1]: A CellTox Green Cytotoxicity Assay to monitor cytotoxicity in HepG2 cells - 0 hour (AID 1224882). Also: nearly all actives have a fitted effect of over 35% in size. The gist of the method: (§1)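 Real-time, homogeneous cytotoxicity readout: dead-cell DNA staining by CellTox Green in HepG2 monolayers, fluorescence measured at timed intervals up to 40 h of continuous compound exposure.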
Assay [2] can be described thus: A CellTox Green Cytotoxicity Assay to monitor cytotoxicity in HepG2 cells - 32 hour (AID 1224883). Also: nearly all actives have a fitted effect of over 50% in size. The gist of the method:
as §1

A short description of assay [3]: A CellTox Green Cytotoxicity Assay to monitor cytotoxicity in HEK293 cells - 8 hour (AID 1224884). Also: nearly all actives have a fitted effect of over 35% in size. The gist of the method: (§2)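 Cytotoxicity was tracked continuously in HEK293 cells by a DNA-binding dye excluded from viable cells. Compounds were transferred in DMSO 5 h after seeding; fluorescence was recorded at intervals up to 40 h.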
Assay [4] can be described thus: qHTS RealTime-Glo MT Cell Viability Assay in HepG2 cells - 16 hour (AID 1224885). Also: nearly all actives have a fitted effect of over 50% in size. The gist of the method:
(§3)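 Cells + NanoLuc/prosubstrate dispensed (600 cells/well) → 5 h at 37 C/5% CO2 → compounds in DMSO transferred → 40 h incubation at 37 C, luminescence read at 0, 8, 16, 24, 32, 40 h.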
For orientation: Quantitative high-throughput screening tests each substance at several concentrations.

A short description of assay [5]: qHTS RealTime-Glo MT Cell Viability Assay in HEK293 cells - 24 hour (AID 1224886). Also: nearly all actives have a fitted effect of over 50% in size. Also: potency is read from the fitted curve at half-maximal effect. The gist of the method:
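Tox21 10K qHTS, HEK293, 600 cells/well, RealTime-Glo reagent co-dispensed with cells; 5 h preincubation, compound by pintool, 37 C, luminescence at 0–40 h.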

The nature of assay [6]: qHTS RealTime-Glo MT Cell Viability Assay in HEK293 cells - 8 hour (AID 1224887). Also: nearly all actives have a fitted effect of over 50% in size. Also: potency is read from the fitted curve at half-maximal effect. The gist of the method: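 Nonlytic bioluminescent viability monitoring. HEK293 at 600 cells/well with reagent; 5 h settle; compound transfer by pintool; plates held at 37 C and read at set time points.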
A short description of assay [7]: A CellTox Green Cytotoxicity Assay to monitor cytotoxicity in HEK293 cells - 16 hour (AID 1224888). Also: nearly all actives have a fitted effect of over 35% in size. The gist of the method: as §2
Assay [8] is described as follows: qHTS RealTime-Glo MT Cell Viability Assay in HepG2 cells - 0 hour (AID 1224889). Also: nearly all actives have a fitted effect of over 50% in size. The gist of the method: as §3
The nature of assay [9]: A CellTox Green Cytotoxicity Assay to monitor cytotoxicity in HepG2 cells - 8 hour (AID 1224890). Also: nearly all actives have a fitted effect of over 45% in size. The gist of the method: as §1
The nature of assay [10]: qHTS assay to identify small molecule antagonists of the estrogen receptor alpha (ER-alpha) signaling pathway using the BG1 cell line in the presence of 0.1 nM 17-beta-estradiol - cell viability counter screen (AID 1259241). Also: nearly all actives have a fitted effect of over 40% in size. The gist of the method:
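In this screen, hormone-deprived VM7Luc4E2 cells were seeded at 4,000 per well, dosed with compound and 0.1 nM estradiol final, and incubated 22 hr at 37C and 5% CO2; fluorogenic live-cell protease signal reported viability.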

A short description of assay [11]: qHTS assay to identify small molecule antagonists of the androgen receptor (AR) signaling pathway using the MDA cell line in the presence of 0.5 nM R1881 - cell viability counter screen (AID 1259242). Also: nearly all actives have a fitted effect of over 45% in size. The gist of the method: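 Cytotoxicity toward MDA-kb2 cells is measured by CellTiter-Fluor live-cell protease fluorescence after 16 hr compound exposure at 37C in the presence of 0.5 nM R1881 stimulator.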

The target in assay [12] is Estrogen receptor (Homo sapiens) (UniProt P03372). The assay is described as follows: qHTS assay to identify small molecule antagonists of the estrogen receptor alpha (ER-alpha) signaling pathway using the BG1 cell line in the presence of 0.1 nM 17-beta-estradiol (AID 1259244). Also: nearly all actives have a fitted effect of over 50% in size. The procedure, abridged: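 After 5 days in hormone-depleted medium (charcoal-stripped serum, no phenol red), VM7Luc4E2 cells were seeded, incubated 24 h, then co-treated with compound and 0.1 nM (final) estradiol for 22 h before luminescence detection.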
Chain of Estrogen receptor (Homo sapiens) (P03372 whole entry, looked up): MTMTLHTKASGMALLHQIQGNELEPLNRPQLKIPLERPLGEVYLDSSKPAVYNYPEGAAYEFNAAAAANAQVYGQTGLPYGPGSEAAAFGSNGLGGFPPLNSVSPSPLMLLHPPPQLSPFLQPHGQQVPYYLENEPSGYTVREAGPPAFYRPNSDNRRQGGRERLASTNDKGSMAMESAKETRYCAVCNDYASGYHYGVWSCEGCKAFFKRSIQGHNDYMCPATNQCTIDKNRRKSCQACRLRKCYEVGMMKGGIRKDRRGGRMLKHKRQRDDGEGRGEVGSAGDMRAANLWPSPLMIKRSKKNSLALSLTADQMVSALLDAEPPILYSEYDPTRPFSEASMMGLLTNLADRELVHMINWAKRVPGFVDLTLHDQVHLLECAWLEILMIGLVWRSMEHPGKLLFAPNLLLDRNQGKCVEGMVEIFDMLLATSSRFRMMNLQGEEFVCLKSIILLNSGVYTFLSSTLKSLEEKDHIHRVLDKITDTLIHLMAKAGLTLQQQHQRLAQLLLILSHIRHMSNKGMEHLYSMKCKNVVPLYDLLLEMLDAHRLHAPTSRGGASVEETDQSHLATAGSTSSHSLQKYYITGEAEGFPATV

A short description of assay [13]: qHTS assay to identify small molecule HDAC inhibitors (AID 1259364). Also: top concentration of the series differs between compounds; nearly all actives have a fitted effect of over 45% in size. The procedure, abridged: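 Homogeneous cell-based luminescent assay of endogenous class I/II HDAC activity; HCT-116 cells, 2 h compound exposure, 30 min HDAC-Glo development at RT.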
Assay [14] is described as follows: qHTS assay to identify small molecule HDAC inhibitors - cell viability counter screen (AID 1259365). The procedure, abridged:
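Measured quantity is CellTiter-Glo luminescence from wild-type HCT-116 cells after compound incubation of 2hr at 37C, 5% CO2; reagent developed 30min at room temperature.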

The nature of assay [15]: qHTS assay to identify small molecule agonists of the sonic hedgehog signaling (Shh) pathway (AID 1259368; calls by dose curve;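 also: NIH/3T3-derived 3T3Gli1-Luc cells carrying a stable Gli1-driven firefly luciferase reporter; series mostly up to about 92 µM; nearly all actives have a fitted effect of over 15% in size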). The gist of the method:
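Steps: seed 3T3 Gli1-Luc cells, incubate 4 hr at 37 C, pin-transfer compounds in DMSO alongside a positive control, incubate 24 hr, add luciferase detection reagent, wait 30 min at room temperature, read luminescence.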

For assay [16], the target named is Androgen receptor (Homo sapiens) (UniProt P10275). The assay is described as follows: qHTS assay to identify small molecule antagonists of the androgen receptor (AR) signaling pathway using the MDA cell line in the presence of 0.5 nM R1881 (AID 1259243). Also: nearly all actives have a fitted effect of over 50% in size. The gist of the method: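 Steps: seed MDA-kb2 cells, incubate 5 hr at 37C; pin-transfer compounds in DMSO; add R1881 to 0.5 nM final; incubate 16 hr; add ONE-Glo, wait 30 min at room temperature; read luminescence.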
Chain of Androgen receptor (Homo sapiens) (P10275 whole entry, looked up): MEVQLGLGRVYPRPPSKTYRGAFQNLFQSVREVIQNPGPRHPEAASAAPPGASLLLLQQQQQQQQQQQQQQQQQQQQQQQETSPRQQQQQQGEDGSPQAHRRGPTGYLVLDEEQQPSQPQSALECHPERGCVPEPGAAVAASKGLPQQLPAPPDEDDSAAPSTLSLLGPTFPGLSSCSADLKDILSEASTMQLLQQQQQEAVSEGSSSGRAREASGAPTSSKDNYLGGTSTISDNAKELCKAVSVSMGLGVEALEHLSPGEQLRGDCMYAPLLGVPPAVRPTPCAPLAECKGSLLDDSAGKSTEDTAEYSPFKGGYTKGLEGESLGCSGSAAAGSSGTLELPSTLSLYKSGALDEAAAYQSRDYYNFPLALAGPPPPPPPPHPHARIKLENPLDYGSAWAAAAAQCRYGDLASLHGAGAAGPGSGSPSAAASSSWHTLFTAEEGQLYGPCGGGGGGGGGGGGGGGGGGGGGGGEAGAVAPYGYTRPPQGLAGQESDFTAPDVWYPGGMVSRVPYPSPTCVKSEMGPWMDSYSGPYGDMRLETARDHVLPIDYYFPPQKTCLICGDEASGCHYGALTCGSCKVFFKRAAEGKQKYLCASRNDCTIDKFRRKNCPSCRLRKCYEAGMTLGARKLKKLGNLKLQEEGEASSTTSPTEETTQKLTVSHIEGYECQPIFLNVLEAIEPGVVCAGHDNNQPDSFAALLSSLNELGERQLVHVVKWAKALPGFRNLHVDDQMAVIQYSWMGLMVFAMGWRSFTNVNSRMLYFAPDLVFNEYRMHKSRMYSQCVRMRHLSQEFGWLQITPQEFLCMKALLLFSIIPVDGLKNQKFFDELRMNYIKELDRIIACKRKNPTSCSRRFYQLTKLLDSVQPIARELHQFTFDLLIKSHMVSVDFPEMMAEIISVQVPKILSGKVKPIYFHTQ

The nature of assay [17]: qHTS assay to identify small molecule agonists of the sonic hedgehog signaling (Shh) pathway - cell viability counter screen (AID 1259366). Also: nearly all actives have a fitted effect of over 50% in size. The procedure, abridged: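 In quantitative high-throughput format, 3T3 Gli1-Luc cells were exposed to compounds for 24hr and multiplexed for viability using CellTiter-Fluor, incubated 1hr at 37C before the fluorescence read.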
Assay [18] is described as follows: qHTS assay to identify small molecule antagonists of the sonic hedgehog signaling (Shh) pathway - cell viability counter screen (AID 1259367). Also: nearly all actives have a fitted effect of over 55% in size. Also: potency is read from the fitted curve at half-maximal effect. The gist of the method:
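After a 4 hr settling period, 3T3 Gli1-Luc cells were treated with DMSO-dissolved chemicals and conditioned medium, kept 24 hr at 37C in 5% CO2, and assayed for viability by CellTiter-Fluor fluorescence following 1 hr reagent incubation.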

Assay [19] can be described thus: qHTS assay to identify small molecule antagonists of the sonic hedgehog signaling (Shh) pathway (AID 1259369; calls by dose curve; also: nearly all actives have a fitted effect of over 45% in size; also: potency is read from the fitted curve at half-maximal effect). The procedure, abridged: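 Inhibition of Shh signalling is measured as reduced Gli1-response-element firefly luciferase output in an NIH/3T3-derived stable reporter clone stimulated with conditioned medium for 24hr.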

As to `CCC(=O)OCCc1ccccc1`, the Potency entry in assay [1], in assay [2], in [3], in assay [4], in assay [5] and in assay [6] was “inactive” in each case. The Potency result in assay [7], in assay [8], in [9], in assay [10], in assay [11] and in assay [12] was “inactive” throughout. The Potency entry in assay [13], in assay [14] and in assay [15] was “inactive” each time.

For `CCCCCCCOC(=O)c1ccccc1C(=O)OCCCCCCC`, the Potency entry in [1], in assay [2], in [3], in [4], in assay [5] and in assay [6] was “inactive” in each case. The Potency result in assay [7], in [8], in assay [9], in assay [10], in assay [16] and in assay [12] was “inactive” each time. The Potency result in assay [13], in assay [14], in [17], in assay [18] and in [15] was “inactive” each time.

Consider `[O]=[Zr]`, for which the Potency result in assay [1], in [2], in assay [3], in assay [4], in [5] and in [6] was “inactive” each time. In addition, the Potency entry in assay [7], in [8], in assay [9], in assay [10], in assay [13] and in [14] was “inactive” in each case. For the same compound, the Potency entry in assay [18] and in assay [15] was “inactive” in each case.

`O=C(O)CCn1c2c(c3ccccc31)C[C@H](NS(=O)(=O)c1ccc(F)cc1)CC2`: the Potency result in assay [1], in assay [2], in assay [3], in assay [4], in assay [5] and in assay [6] was “inactive” throughout. For the same compound, the Potency entry in assay [7], in assay [8], in assay [9], in [10], in assay [11] and in [13] was “inactive” in each case. Moreover, the Potency result in [14], in assay [15] and in [19] was “inactive” each time.

On to `Cc1c(C(=O)O)cccc1[N+](=O)[O-]`, for which the Potency result in [1], in assay [2], in assay [3], in assay [4], in [5] and in assay [6] was “inactive” in each case. The Potency result in assay [7], in assay [8], in [9], in assay [10], in assay [16] and in assay [13] was “inactive” each time. Also, the Potency entry in [14] and in assay [15] was “inactive” each time. Besides, the Potency in assay [18] is 55.4 µM (active); in [19], 19.6 µM (active).

For `CCc1cccc(C)c1`, the Potency entry in [1], in assay [2], in assay [3], in [4], in assay [5] and in assay [6] was “inactive” each time. The Potency result in assay [7], in assay [8], in assay [9], in [10], in assay [11] and in assay [12] was “inactive” each time. Also, the Potency result in assay [14], in assay [18], in [15] and in assay [19] was “inactive” in each case.

Turning to `CC1=CCC(=O)O1`, the Potency result in assay [1], in assay [2], in [3], in assay [4], in assay [5] and in [6] was “inactive” throughout. Further, the Potency result in assay [7], in assay [8], in [9], in assay [10], in assay [11] and in [12] was “inactive” in each case. The Potency entry in assay [13], in assay [17], in assay [18], in assay [15] and in assay [19] was “inactive” each time.

Take `CCCCCCCC/C=C\CCCCCCCC(=O)OCCOC(=O)CCCCCCC/C=C\CCCCCCCC`: the Potency entry in assay [1], in [2], in assay [3], in [4], in assay [5] and in [7] was “inactive” in each case. The Potency entry in assay [8], in [9], in assay [10], in assay [12], in assay [13] and in assay [14] was “inactive” each time. Besides, the Potency entry in assay [17], in [18], in assay [15] and in assay [19] was “inactive” each time. The Potency in assay [6] is 20.2 µM (active).

As for `COc1ccc(C#N)cc1`, the Potency entry in assay [1], in [2], in [3], in assay [4], in [5] and in assay [6] was “inactive” throughout. Besides, the Potency entry in assay [7], in assay [8], in assay [9], in assay [10], in assay [11] and in assay [12] was “inactive” in each case. In addition, the Potency entry in assay [13], in assay [14], in assay [17], in assay [18], in [15] and in assay [19] was “inactive” throughout.

In the case of `OCCC(O)CO` (stereo not given), the Potency entry in [1], in assay [2], in assay [3], in assay [4], in assay [5] and in assay [6] was “inactive” in each case. In addition, the Potency entry in assay [7], in [8], in assay [9], in assay [10], in assay [11] and in assay [12] was “inactive” in each case. Further, the Potency entry in [13], in [18], in [15] and in assay [19] was “inactive” throughout.

Consider `C=CCCCCCCC=C`, for which the Potency result in assay [1], in assay [2], in assay [3], in assay [4], in assay [5] and in [6] was “inactive” in each case. Moreover, the Potency entry in assay [7], in assay [8], in assay [9], in [10], in assay [13] and in [14] was “inactive” throughout. In addition, the Potency entry in assay [15] is “inactive”.

Regarding `C1CC(COCC2CO2)CCC1COCC1CO1` (stereo not given), the Potency result in [1], in [2], in assay [3], in assay [4], in [5] and in assay [6] was “inactive” each time. In addition, the Potency entry in assay [7], in assay [8], in [9], in [10], in assay [12] and in [14] was “inactive” throughout. The Potency result in assay [17], in [18], in [15] and in [19] was “inactive” in each case.

For `CCCCCCCC/C=C\CCCCCCCC(=O)NCc1ccc(O)c(OC)c1`, the Potency entry in [1], in [2], in assay [3], in assay [4], in assay [7] and in [8] was “inactive” throughout. The Potency result in assay [9], in [10], in [11], in assay [13], in assay [14] and in assay [17] was “inactive” in each case. Besides, the Potency result in assay [18], in assay [15] and in [19] was “inactive” in each case. Moreover, the Potency is 2.39 µM (active) in assay [5] and 1.51 µM (active) in assay [6].

Take `Cc1cccc(C)n1`: the Potency result in assay [1], in assay [2], in assay [3], in assay [4], in [5] and in [6] was “inactive” each time. Besides, the Potency entry in [7], in assay [8], in [9], in assay [10], in assay [16] and in [12] was “inactive” in each case. The Potency result in assay [13], in assay [14], in assay [17], in assay [18], in assay [15] and in assay [19] was “inactive” in each case.
